# The full ranking holds about 140,000 sequences; the median of “enrichment ratio after two sorts for PhoP signalling” is about 0, and the highest 2% start at about 11. For the sample, the highest values were picked, then their nearest neighbours and some sequences at random.
# B1: PhoQ; a variant is named by its letters at X, in order, P23837 (parent)
# chain: MKKLLRLFFPLSLRVRFLLATAAVVLVLSLAYGMVALIGYSVSFDKTTFRLLRGESNLFYTLAKWENNKLHVELPENIDKQSPTMTLIYDENGQLLWAQRDVPWLMKMIQPDWLKSNGFHEIEADVNDTSLLLSGDHSIQQQLQEVREDDDDAEMTHSVAVNVYPATSRMPKLTIVVVDTIPVELKSSYMVWSWFIYVLSANLLLVIPLLWVAAWWSLRPIEALAKEVRELEEHNRELLNPATTRELTSLVRNLNRLLKSERERYDKYRTTLTDLTHSLKTPLXXLQXXLRSLRSEKMSVSDAEPVMLEQISRISQQIGYYLHRASMRGGTLLSRELHPVAPLLDNLTSALNKVYQRKGVNISLDISPEISFVGEQNDFVEVMGNVLDNACKYCLEFVEISARQTDEHLYIVVEDDGPGIPLSKREVIFDRGQRVDTLRPGQGVGLAVAREITEQYEGKIVAGESMLGGARMEVIFGRQHSAPKDE
# Variants of: B1
# Test: enrichment ratio after two sorts for PhoP signalling (ratio (wild type AVST 3.29)); higher = more functional
# Details: with PhoP (E. coli)
row,Variant,enrichment ratio
1,PSSG,≤ 0.25
2,AGQH,≤ 0.25
3,HPFG,≤ 0.25
4,NWHP,≤ 0.25
5,LKHK,≤ 0.25
6,FSCM,16.6
7,LCCM,≤ 0.25
8,FCCM,≤ 0.25
9,NSCM,≤ 0.25
10,VCCM,13.1
11,KSCM,≤ 0.25
12,TSCM,25.8
13,MMCM,≤ 0.25
14,VSCM,13.1
15,VSCK,≤ 0.25
16,KCCM,≤ 0.25
17,RSCM,≤ 0.25
18,LKST,≤ 0.25
19,GVIN,≤ 0.25
20,MQIN,≤ 0.25
21,QHSN,≤ 0.25
22,YAPD,≤ 0.25
23,QLGK,3.11
24,MDFQ,≤ 0.25

row,Variant,enrichment ratio
1,YSCK,≤ 0.25
2,SSCK,4.35
3,SSCM,19
4,YRCM,≤ 0.25
5,VNCM,4.53
6,YSCM,12.8
7,AINP,≤ 0.25
8,SWTQ,≤ 0.25
9,AGWR,≤ 0.25
10,AYMH,≤ 0.25
11,HGMH,≤ 0.25
12,NHMH,≤ 0.25
13,TGMH,14.5
14,AHMH,≤ 0.25
15,AGMH,26
16,RGMH,≤ 0.25
17,THMH,13.2
18,PWRH,≤ 0.25
19,DSMV,≤ 0.25
20,ALNP,≤ 0.25
21,ILLI,≤ 0.25
22,IWRF,≤ 0.25
23,LDDP,≤ 0.25
24,WICF,≤ 0.25

row,Variant,enrichment ratio
1,AKCF,1.73
2,THCF,17.5
3,SHCF,7.35
4,ALCF,13.2
5,AICF,13.5
6,AMCF,12.3
7,NICF,≤ 0.25
8,NHCF,≤ 0.25
9,NMCF,≤ 0.25
10,PLCF,≤ 0.25
11,MMCF,≤ 0.25
12,IASH,≤ 0.25
13,FYVH,≤ 0.25
14,ESKG,≤ 0.25
15,WMCQ,≤ 0.25
16,VWMT,≤ 0.25
17,PQSG,≤ 0.25
18,VPYN,≤ 0.25
19,AAPG,≤ 0.25
20,DMIH,≤ 0.25
21,MFGN,≤ 0.25
22,IQAI,≤ 0.25
23,SKPA,≤ 0.25
24,SQAI,15.1

row,Variant,enrichment ratio
1,SKFA,≤ 0.25
2,VLAI,≤ 0.25
3,WLAI,≤ 0.25
4,SKAI,14
5,SAAI,7.86
6,SLAI,15.7
7,YGYC,≤ 0.25
8,YRGI,≤ 0.25
9,YDSS,≤ 0.25
10,AHPL,≤ 0.25
11,RPNK,≤ 0.25
12,QELE,≤ 0.25
13,SELE,21.5
14,SQLE,16.5
15,KSLE,≤ 0.25
16,KYLE,≤ 0.25
17,SPLE,≤ 0.25
18,SEVE,6.62
19,NELE,≤ 0.25
20,SFLE,≤ 0.25
21,FELE,20.4
22,SSLE,12
23,DPLE,≤ 0.25
24,LDMG,≤ 0.25

row,Variant,enrichment ratio
1,LDRD,≤ 0.25
2,SKTY,≤ 0.25
3,FKIR,≤ 0.25
4,PKAM,≤ 0.25
5,NVYD,≤ 0.25
6,IGIE,≤ 0.25
7,KYVT,≤ 0.25
8,PQLS,≤ 0.25
9,PYIW,≤ 0.25
10,GTLE,14.3
11,LTLE,≤ 0.25
12,GYLE,≤ 0.25
13,GQLE,14.3
14,YTLE,3.23
15,WQLE,≤ 0.25
16,TWHD,≤ 0.25
17,YYAE,≤ 0.25
18,KCKS,≤ 0.25
19,HTMI,1.06
20,WRCP,≤ 0.25
21,FWNS,≤ 0.25
22,AVSH,12.4
23,AVGM,3.94
24,AVCC,8.73

row,Variant,enrichment ratio
1,AVTH,9.18
2,AVPM,1.53
3,AVCV,5.84
4,AVMH,11.8
5,AVAM,3.19
6,AVWR,≤ 0.25
7,AVTM,12.4
8,AVWM,≤ 0.25
9,AVCK,16.2
10,MFGF,≤ 0.25
11,LYKG,≤ 0.25
12,ASIY,3.82
13,VFVG,≤ 0.25
14,DYAM,≤ 0.25
15,DHDS,≤ 0.25
16,AVCH,13
17,AVCM,15.4
18,NVCG,≤ 0.25
19,NVCH,≤ 0.25
20,PVCG,≤ 0.25
21,FVCM,2.91
22,AVAT,≤ 0.25
23,AVTI,10.4
24,NVCM,≤ 0.25

row,Variant,enrichment ratio
1,AVAH,13.4
2,AVCG,16
3,TVAH,3.22
4,DWKH,≤ 0.25
5,QWAC,≤ 0.25
6,PYDI,≤ 0.25
7,SRND,≤ 0.25
8,DGIY,≤ 0.25
9,KFTT,≤ 0.25
10,MWVS,≤ 0.25
11,NKPN,≤ 0.25
12,STYR,≤ 0.25
13,AVCE,≤ 0.25
14,AVCI,21.8
15,AVCS,8.99
16,RVVQ,≤ 0.25
17,VRPL,≤ 0.25
18,IQLV,≤ 0.25
19,AEIE,≤ 0.25
20,AEHP,≤ 0.25
21,AQHP,≤ 0.25
22,AEIA,15.4
23,ACHP,≤ 0.25
24,AQIQ,27.9

row,Variant,enrichment ratio
1,ACVQ,2.26
2,AEIV,4.76
3,AQQQ,≤ 0.25
4,ACIQ,11.8
5,AEFQ,3.73
6,AEIQ,24.4
7,KAHK,≤ 0.25
8,LFVQ,≤ 0.25
9,MTRG,≤ 0.25
10,YDCD,≤ 0.25
11,TFDY,≤ 0.25
12,SERL,≤ 0.25
13,WHLP,≤ 0.25
14,KMMG,≤ 0.25
15,AEPM,0.861
16,AEIS,10.8
17,AEIL,28.2
18,AKIQ,≤ 0.25
19,AEII,16.4
20,AENL,≤ 0.25
21,ADIQ,21.4
22,AHIQ,≤ 0.25
23,AEIM,15.7
24,AEIT,2.48

row,Variant,enrichment ratio
1,AEYL,6.74
2,THTQ,1.45
3,EWAP,≤ 0.25
4,GFIS,≤ 0.25
5,LHFN,≤ 0.25
6,NVLT,≤ 0.25
7,SCYK,≤ 0.25
8,DWIV,≤ 0.25
9,KRHG,≤ 0.25
10,NHPL,≤ 0.25
11,KIDW,≤ 0.25
12,GARI,≤ 0.25
13,QYLE,≤ 0.25
14,FEPL,≤ 0.25
15,QPSM,≤ 0.25
16,QQSM,13.3
17,QRSM,≤ 0.25
18,TPSM,≤ 0.25
19,QDSM,≤ 0.25
20,QSSM,15.9
21,QIAI,2.26
22,SIKG,≤ 0.25
23,LGAF,≤ 0.25
24,VRDP,≤ 0.25

row,Variant,enrichment ratio
1,HMSS,≤ 0.25
2,PMDA,≤ 0.25
3,SGWG,≤ 0.25
4,SGTA,7.55
5,SGTS,7.16
6,SGTG,15.9
7,SGDG,≤ 0.25
8,SGTI,16.7
9,AGFW,≤ 0.25
10,VWNV,≤ 0.25
11,GLKA,≤ 0.25
12,ENWV,≤ 0.25
13,NKIG,≤ 0.25
14,PDHR,≤ 0.25
15,HRML,≤ 0.25
16,HYML,≤ 0.25
17,NAML,≤ 0.25
18,TAML,25.8
19,KAML,≤ 0.25
20,HTML,11.7
21,DPPS,≤ 0.25
22,TQCY,15.8
23,KYCY,≤ 0.25
24,RNCY,≤ 0.25

row,Variant,enrichment ratio
1,IQCY,≤ 0.25
2,SRCY,≤ 0.25
3,QECY,≤ 0.25
4,TECY,16.2
5,SNCY,7.63
6,SQCY,12.2
7,DWCY,≤ 0.25
8,SECY,13.7
9,MECY,4.09
10,GSCQ,8.75
11,GDAQ,≤ 0.25
12,TRTV,9.35
13,SEWD,≤ 0.25
14,KVEG,≤ 0.25
15,LQIG,≤ 0.25
16,MKTT,≤ 0.25
17,TKTT,11.6
18,FQTT,≤ 0.25
19,SRTT,≤ 0.25
20,AKTT,3.25
21,SETT,12.6
22,YTTT,≤ 0.25
23,EQTT,≤ 0.25
24,LTTT,≤ 0.25

row,Variant,enrichment ratio
1,KYTT,≤ 0.25
2,TTTT,12.1
3,TQTT,23.1
4,YAIP,≤ 0.25
5,IDRF,≤ 0.25
6,ATER,≤ 0.25
7,NGCY,≤ 0.25
8,PIGE,≤ 0.25
9,SMQQ,≤ 0.25
10,IGVV,≤ 0.25
11,ISAV,0.486
12,ADQP,≤ 0.25
13,APWD,≤ 0.25
14,PTFA,≤ 0.25
15,KRKW,≤ 0.25
16,MIGL,1.45
17,ICTT,11.9
18,MMTT,≤ 0.25
19,LCTT,≤ 0.25
20,SITT,6.9
21,KSTT,≤ 0.25
22,TSTT,15.1
23,VCTT,≤ 0.25
24,SCTT,11.4

row,Variant,enrichment ratio
1,SPTT,≤ 0.25
2,FCTT,≤ 0.25
3,SQTT,11.4
4,KCTT,≤ 0.25
5,GPRY,≤ 0.25
6,TYWS,≤ 0.25
7,LGDG,0.39
8,IKPA,≤ 0.25
9,YKHD,≤ 0.25
10,TNPV,≤ 0.25
11,YHGA,≤ 0.25
12,LTAQ,≤ 0.25
13,NSAQ,≤ 0.25
14,TDAQ,13.4
15,KSAQ,≤ 0.25
16,FDAQ,≤ 0.25
17,TSAQ,19.6
18,EETH,≤ 0.25
